This note sets out measurements from ChEMBL document CHEMBL1157539, “Thousands of chemical starting points for antimalarial lead identification” (Nature, 2010).

The first experiment concerns Plasmodium falciparum. As to the kind of experiment: GSK_TCMDC: Inhibition of Plasmodium falciparum 3D7 in whole red blood cells, using parasite LDH activity as an index of growth. Test compounds present at 2uM. The format is functional.
One may read the Inhibition as the drop in the measured response relative to a control, in per cent. A lower Inhibition goes with a weak effect. As for `Cc1[nH]c(C)c(-c2ccc(-c3ccc(F)cc3)nc2)c(=O)c1Br`, the Inhibition worked out at 97%.
Still for that read-out and setting: for `Cc1ccc2[nH]c(-c3cc(-c4cccc(CCN5CCOCC5)c4)cnc3N)nc2c1.O=C(O)C(F)(F)F` the value was 100%; for `O=C(Nc1cccc(-c2ccc(CN3CCCC3)cc2)c1)c1ccc(F)cc1.O=C(O)C(F)(F)F`, 92%.
On the same count and under the same terms, under `CC1(C)NC(N)=NC(=N)N1OCc1ccc2ccccc2c1CON1C(=N)N=C(N)NC1(C)C` stands 96%; under `Cc1ccc2c(=NN=Cc3cccc(F)c3)cc(C)[nH]c2c1`, 96%.

The next experiment relates to Plasmodium falciparum. As to the kind of experiment: GSK_TCMDC: Inhibition of Plasmodium falciparum Dd2 in whole red blood cells, using parasite LDH activity as an index of growth. Test compounds present at 2uM. The format is functional.
As to `N=C(NCc1ccccc1)Nc1nc(-c2ccc(OCCCn3ccnc3)cc2)cs1`, the Inhibition is listed as 55%.
Turning to `Cl.N=C(N)Nc1ccc(OCCCCCOc2ccc(NC(=N)N)cc2Br)c(Br)c1`, the Inhibition amounted to 95%.
As for `CC(CO)(CO)NCc1cc2c3ccccc3c(CNC(C)(CO)CO)cc2c2ccccc12.CS(=O)(=O)O`, the Inhibition came out at 98%.
Consider `CCN(CC)CCOc1ccc(C(O)(C#CC(O)(c2ccc(Br)cc2)c2ccc(OCCN(CC)CC)cc2)c2ccc(Br)cc2)cc1` (stereo not given), for which the Inhibition stood at 99%.
The compound `CC(=O)Nc1nc(C(=O)Nc2ccc(-c3cccc(-c4nc5cccc(C)c5[nH]4)c3)cc2)cs1` gave an Inhibition of 73%.
`O=C(O)C(F)(F)F.O=S(=O)(NC1CCCCN(Cc2ccccc2O)C1)c1ccc(C(F)(F)F)cc1` (stereo not given): the Inhibition is recorded as 39%.
On the same count and under the same terms, under `CCCCCCCCCc1c(C)[nH]c2ccccc2c1=O` stands 96%; under `COc1ccc(C[C@H](N)C(=O)N[C@H]2[C@@H](O)[C@H](n3cnc4c(N(C)C)ncnc43)O[C@@H]2CO)cc1.Cl`, 91%; under `CN1CCc2ccc(NC(=O)Nc3cccc([N+](=O)[O-])c3)cc2C1`, 3%.
Same read-out and setting: under `CO/C(=C\C=C\c1cc2cc(Cl)c(Cl)cc2[nH]1)C(=O)NCCCN(C)CCN(C)c1ccccc1` stands 59%.
Same read-out and setting: under `COc1ccc(-c2ccccc2OCCCNc2nc(NCCc3ccc(O)cc3)nc(N3CCNCC3)n2)cc1.O=C(O)C(F)(F)F` stands 3%; under `O=C(NC1CC1)c1cnc(N2CCN(Cc3c(F)cccc3Cl)CC2)c(Cl)c1.O=C(O)C(F)(F)F`, 93%; under `COc1cc(C(=O)NCCCN2CCN(c3cccc(Cl)c3)CC2)ccc1-c1nc2cc(Cl)c(F)cc2[nH]1`, 81%.
With `CCCC(C)Nc1nc(C)cc(N[C@@H](CC(C)C)C(=O)NCc2ccc(C)cc2)n1.O=C(O)C(F)(F)F` (stereo not given in full), the Inhibition came to 51%.
As for `COc1ccc(CNCc2cccc(-c3ccc(-c4nc5ccccc5[nH]4)cc3)c2)cc1.O=C(O)C(F)(F)F`, the Inhibition came out at 60%.
Take `Cc1cc(C2CCN(CCCCNC(=O)c3ccc(-c4ccc(C(F)(F)F)cc4)cc3)CC2)c(C)cc1OCC#N`: the Inhibition was determined as 58%.
`O=c1cc(NCCCNC2CCc3ccc(Cl)cc32)[nH]c2ccccc12` (stereo not given) gave an Inhibition of 39%.
On the same count and under the same terms, under `O=C(Nc1cccc(-c2ccc(-c3nc4cc(C(F)(F)F)ccc4[nH]3)cc2)c1)Nc1ccc(F)c(F)c1F` stands 99%; under `CCN(CC)S(=O)(=O)c1cc(-c2ccc(=O)n(CC(=O)c3ccc(C)cc3)n2)ccc1C`, 66%.
As for `CCCCCCCC/C=C\CCCCCCCC(=O)NCc1ccc(O)c(OC)c1` [OLVANIL], the Inhibition stood at 93%.
Still for that read-out and setting: under `Cc1cc(F)ccc1-c1nc(N(C)CCN(C)C(=O)N(C)c2ccccc2)nc2c1ccc(=O)n2-c1c(F)cccc1F.O=C(O)C(F)(F)F` stands 77%.
Same read-out and setting: under `O=C(Nc1ccc(N2CCCN(Cc3cccc(F)c3)CC2)cc1)c1ccccc1.O=C(O)C(F)(F)F` stands 95%.
On to `Cc1cc(=NN=CC=Cc2ccccc2)c2ccccc2[nH]1`, for which the Inhibition is on record as 69%.
As to `O=C(C=Cc1ccc(Cl)c(Cl)c1)NCCCCCN1CCCC(CCCNC(=O)/C=C/c2ccccc2)C1` (stereo not given), the Inhibition is 12%.
For the compound `Cc1nn(-c2ccccc2)c2sc(C(=O)N(CCCN(C)C)c3nc(-c4ccccc4)cs3)cc12.Cl`, the Inhibition was determined as 36%.
Compound `CC(=O)N1CCC(C(=O)Nc2ccc(-c3cccc(-c4nc5cccc(C)c5[nH]4)c3)cc2)CC1` showed an Inhibition of 27%.
`CC(=O)Oc1c(C2CCN(CCCCNC(=O)c3ccc(NC(=O)c4ccc(Cl)cc4)cc3)CC2)ccc2ccccc12` displayed an Inhibition of 92%.
Compound `CC[C@H](C)CNC(=O)c1cncc(-c2ccc(CNCCOc3ccccc3)cc2)c1.O=C(O)C(F)(F)F` yielded an Inhibition of 0%.
`CN(C)Cc1ccc(-c2cccc(Nc3nccc(NCC(O)c4ccccc4)n3)c2)cc1` (stereo not given) showed an Inhibition of 100%.
As for `N#Cc1ccc(N(CCOc2ccc3c(c2)CCC(=O)N3)Cc2ccccc2C(F)(F)F)cc1C(F)(F)F`, the Inhibition came out at 64%.
Turning to `Cc1ccccc1C1CCN(C2CCC(NC(=O)/C=C/c3cc(F)ccc3C(F)(F)F)CC2)CC1` (stereo not given), the Inhibition was 25%.
Compound `COc1ccc2nccc([C@@H](O)CN3CCC(NCCOc4cc(F)cc(F)c4)CC3)c2c1.O=C(O)C(=O)O` came in with an Inhibition of 86%.
Consider `Cc1onc(-c2ccccc2)c1C(=O)Nc1nc(-c2ccccn2)nc2ccsc12`, for which the Inhibition worked out at 78%.
As to `COc1ccc(-c2csc(C(=O)NC3CCC(N4CCC(c5ccccc5C)CC4)CC3)c2)cc1` (stereo not given), the Inhibition amounted to 99%.
For `COc1ccc(CNc2cc(C)nc3sc4c(c23)CCC2(C4)OCCO2)cc1`, the Inhibition is reported as 2%.
As to `Cc1[nH]c(C)c(-c2ccc(-c3ccc(F)cc3)nc2)c(=O)c1Br`, the Inhibition is on record as 96%.
Same read-out and setting: under `Cc1ccc2[nH]c(-c3cc(-c4cccc(CCN5CCOCC5)c4)cnc3N)nc2c1.O=C(O)C(F)(F)F` stands 99%; under `O=C(Nc1cccc(-c2ccc(CN3CCCC3)cc2)c1)c1ccc(F)cc1.O=C(O)C(F)(F)F`, 9%; under `CC1(C)NC(N)=NC(=N)N1OCc1ccc2ccccc2c1CON1C(=N)N=C(N)NC1(C)C`, 12%.
In the case of `Cc1ccc2c(=NN=Cc3cccc(F)c3)cc(C)[nH]c2c1`, the Inhibition is reported as 66%.
